Experimental findings from PubChem BioAssay AID1063 (University of Pittsburgh Molecular Library Screening Center, 2008) are described below.

The whole screen tested about 200,000 compounds, of which about 18,000 (9%) were called active. The list comes from a sample in which actives are over-represented; it also holds similar structures and randomly drawn compounds. Unmarked numbers belong to inactive results. Cut-off read from the data, not from the text of the source: active = inhibition above about 50%; inactive = the rest.

The assay in a line: antileishmanial activity against promastigotes – primary screen (AID 1063).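 Note: promastigotes grown with compound for 44 hours at 28 °C.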 To be noted: Leishmania major promastigotes, resazurin fluorescence viability; at 10 µM; stronger effect = higher value. For orientation: The colour change of resazurin is a common sign of viable cells or microbes.
In general, inhibition refers to the change of the read-out against control, counted positive when it falls. As for `CC1CCC(NC(=O)C2c3ccccc3C(=O)N2Cc2ccc3c(c2)OCO3)CC1` (stereo unspecified), the inhibition is 14.7%. As to `CC1=NNC(=O)C1CCC(=O)N/N=C\c1ccc(Cl)c(Cl)c1` (stereo unspecified), the inhibition was -3.71%.

As to `COc1cccc(-c2ccc(C#N)c(SCC(=O)NCCc3ccc(Cl)cc3)n2)c1`, the inhibition is 50.9% (active).

Turning to `Cc1oc(-c2ccccc2F)nc1CS(=O)(=O)CC(=O)NCCCN(C)C1CCCCC1`, the inhibition was 2.98%.

`Cc1cc(NC(=O)CSc2nc3c(cc2C#N)CCCCC3)no1`: the inhibition was 2.09%. To `CC(C)C(=O)Nc1c(O)c2ccccc2[nH]c1=O` belongs -11.4%; to `O=C(Nc1cccc(Cl)c1)c1cc([N+](=O)[O-])ccc1N1CCN(CCO)CC1`, 0.91%.

`O=C(Nc1ccc(Br)cn1)c1ccc([N+](=O)[O-])cc1Cl`: the inhibition is 13.7%. To `O=[N+]([O-])c1ccc(NCCCN2CCOCC2)c(Cl)c1` belongs 90.3% (active); to `Cc1cccc(C)c1NC(=O)CSc1nnc(-c2ccccc2)n1Cc1ccc2c(c1)OCO2`, 53.4% (active). For `CC1COc2ccccc2N1S(=O)(=O)c1ccccc1` (stereo unspecified), the inhibition was 15.8%. As for `O=C(Nc1ccccc1)N(Cc1cccnc1)Cc1ccco1`, the inhibition is 4.43%.

For `Cc1cccc(N2CCC(NCc3c(C(=O)N4CCCCC4)nc4c(C)cccn34)CC2)c1`, the inhibition is 17.5%. For the molecule `CCN(CC)C(=O)CN(c1cccc([N+](=O)[O-])c1)S(=O)(=O)c1ccccc1`, the inhibition is -3.8%.

For the molecule `CCc1nc2oc3ccccc3c(=O)c2c(=O)n1Cc1ccc(OC)cc1`, the inhibition was 8.88%. As for `CCc1ccc(Nc2nnc(SCC(=O)c3ccc4c(c3)NC(=O)CO4)s2)cc1`, the inhibition is -5.5%. With `O=C(/C=C/c1ccccc1)c1ccccc1O`, the inhibition was 9.25%. In the case of `C/C(CCc1ccccc1)=N\NC(=O)c1ccc(CN2CCOCC2)cc1`, the inhibition was -3.42%. On to `Cc1ccc(Nc2ccc(C(N)=O)cc2[N+](=O)[O-])cc1`, for which the inhibition was -4.3%. With `Cc1cccc(N(C(=O)c2ccc(CN3CCOCC3)o2)C(C(=O)NC2CCCCC2)c2ccc(F)cc2)c1` (stereo unspecified), the inhibition was -5.01%. With `CCc1nnc(NC(=O)CSc2nnnn2-c2cccc(C(C)=O)c2)s1`, the inhibition was -4.47%. `O=C(CNC(=O)COc1ccccc1)NCCc1ccccn1`: the inhibition is -2.06%. As for `CCN(CC)S(=O)(=O)c1ccc(Cl)c(C(=O)NC(C)C(c2cccs2)N2CCCC2)c1` (stereo unspecified), the inhibition was 10.7%. In the case of `Cc1ccc(N(C(=O)Cc2cccs2)C(C(=O)NCC2CCCO2)c2ccncc2)cc1` (stereo unspecified), the inhibition is 3.99%. Take `COC(=O)c1ccc(NCC(=O)N2CCCCCC2)cc1`: the inhibition is -4.15%.

Take `CN1CCN(c2nc(Nc3ccc(O)cc3)nc3ccccc23)CC1`: the inhibition was 99.9% (active). As to `CCOc1ccccc1NC(=O)c1cccnc1`, the inhibition is -2.23%.

Regarding `Cc1cccc(NC(=O)c2nnn(-c3cccc(C(F)(F)F)c3)c2N)c1`, the inhibition is 3.89%. As to `CC(C)CCN1CCN(C/C=C/c2ccco2)CC1CCO` (stereo unspecified), the inhibition was 5.83%.

As for `OC1CSc2nc3ccccc3n2C1` (stereo unspecified), the inhibition is 0.82%. As for `CCOC(=O)C1=C(CC)OC(N)=C(C#N)C1c1ccc(F)cc1F` (stereo unspecified), the inhibition was 11.4%. Consider `CCOc1ccc(CN(Cc2ccco2)S(=O)(=O)c2ccc(-n3cnnn3)c(OC)c2)cc1`, for which the inhibition was 95.5% (active).

Turning to `O=C(NCCN1C(=O)S/C(=C\c2cccnc2)C1=O)c1cccc(OC(F)F)c1`, the inhibition was 50.6% (active).

As to `O=C(CCc1n[nH]c(=O)[nH]c1=O)N/N=C/c1ccc(Br)o1`, the inhibition is 0.7%. For the molecule `Cc1ccccc1-n1c(SCC(=O)NCc2cccs2)nnc1-c1ccncc1`, the inhibition was 53% (active). `O=C(COC(=O)c1ccc(Cl)nc1)NCc1cccs1`: the inhibition is -8.06%. To `COCCCn1c(CCC(=O)O)ccc1-c1ccc(F)cc1` belongs 2.69%. Turning to `CC(C)C(=O)NC(=S)Nc1ccccc1F`, the inhibition was -3.27%. Consider `Cc1cnc(C(=O)N2CCCC(C(=O)c3ccc(C(F)(F)F)cc3)C2)cn1` (stereo unspecified), for which the inhibition was 3.62%. `Cc1ccccc1Nc1nc(N)nc(CSc2nnc3ccccn23)n1`: the inhibition was -7.89%. `CC1CCCCC1NC(=O)/C(C#N)=C/C=C/c1ccccc1[N+](=O)[O-]` (stereo unspecified): the inhibition was 69% (active). `CCO[C@H]1OC(C(=O)Nc2ccccc2)=C[C@@H](C2CC2)[C@@H]1CCCO`: the inhibition is 1.1%. Consider `Cc1ccc(C(=O)NCCNC(=O)c2ccccc2)cc1`, for which the inhibition was 30.8%. Consider `COC(=O)COc1ccc(C2NC(=O)NC(C)=C2C(=O)NCc2ccccc2)cc1OC` (stereo unspecified), for which the inhibition was -7.17%. For the molecule `N/C(Cc1ccc([N+](=O)[O-])cc1)=N\OC(=O)COc1ccc2ccccc2c1`, the inhibition was -4.21%. `O=C1/C(=C\c2ccsc2)NC(=S)N1c1ccccc1`: the inhibition was -4.28%. As for `O=C1CSC(c2ccccc2)N1c1nc(-c2ccc(Cl)cc2Cl)cs1` (stereo unspecified), the inhibition was -6.37%.

As to `O=C(O)c1ccc(NC(=O)C2CCCCC2)cc1`, the inhibition is -6.65%. With `CCOc1ccc2nc(C(=O)N3CCCC(C)C3)sc2c1` (stereo unspecified), the inhibition is 41.6%.

`N#Cc1c(-c2ccc(F)cc2)nc(-c2ccccc2)[nH]c1=O`: the inhibition was 3.06%.

On to `COC(=O)c1ccccc1NC(=O)C1CC(=O)N(c2ccc(OC)cc2)C1` (stereo unspecified), for which the inhibition is -10.5%.

Regarding `CN(c1ccccc1)S(=O)(=O)c1cccc(NC(=O)Cc2c(F)cccc2Cl)c1`, the inhibition was 98.4% (active). In the case of `COc1ccc(Br)cc1/C=N/NC(=O)c1cccc(S(=O)(=O)N2CCOCC2)c1`, the inhibition was 14.1%. For the molecule `S=c1[nH]nc(Nc2ccccc2)s1`, the inhibition is -10.1%. To `Cc1cc(C)cc(NC(=O)N2CCCCCCC2)c1` belongs 9.55%. On to `CCC(C)NC(=O)Cn1nc(C(F)(F)F)c2c1CCC2` (stereo unspecified), for which the inhibition was -5.4%.

On to `CC(C)C(O)C1CCN(Cc2nc(Cc3ccccc3Cl)no2)CC1` (stereo unspecified), for which the inhibition was 1.45%. Regarding `COc1ccccc1NC(=O)COC(=O)Cc1ccc(S(=O)(=O)N2CCCCC2)s1`, the inhibition is 6.48%. With `Cc1cccc(NC(=O)Nc2nnc(-c3ccccc3)o2)c1`, the inhibition was 15.9%. Take `Cc1ccc(S(=O)(=O)NCCC(=O)Nc2ccc(C)c(Cl)c2)cc1C`: the inhibition was 4.01%. The same measure for `O=C1Oc2ccccc2C(=O)/C1=C/c1ccccc1O`: 7.18%; for `O=C(Cc1cccc2ccccc12)Nc1ccc2oc(-c3ccccc3)nc2c1`: 40.6%. `Nn1cnnc1N/N=C/c1cc([N+](=O)[O-])c(Cl)cc1Cl`: the inhibition was 64.3% (active). As for `CN(CC#CCC(c1ccccc1)c1ccccc1)C(C)(C)C`, the inhibition was 100% (active). In the case of `Cc1ccc(NC(=O)O/N=C/c2cccc([N+](=O)[O-])c2)cc1`, the inhibition was -3.19%. As to `CCN(CC)CC1(O)CCN(C(=O)c2ccc(Cl)c(Cl)c2)CC1`, the inhibition is 99.6% (active).

As for `CC(C)(C)C(=O)NC(NC(=S)Nc1ccc(S(N)(=O)=O)cc1)C(Cl)(Cl)Cl` (stereo unspecified), the inhibition was 2.02%. Consider `COc1cccc(/C=C/c2ccc3ccccc3n2)c1OC(C)=O`, for which the inhibition was 75.8% (active).

For the molecule `CC(C)=CCN1CCN(Cc2ccc(Oc3ncccn3)cc2)CC1CCO` (stereo unspecified), the inhibition was -0.29%. The same measure for `Cc1cc(NC(=O)CN2C(=O)NC(C)(CCc3ccccc3)C2=O)no1` (stereo unspecified): 2.34%. Take `O=C(CCc1ccccc1)NNC(=O)c1ccc(Br)cc1`: the inhibition was -3.53%.

Turning to `O=C(CCCN1C(=O)/C(=C/c2ccco2)SC1=S)Nc1ccccc1`, the inhibition was 10.2%. The same measure for `OCCNc1nc2ccccc2n1-c1ncnc2sc3c(c12)CCC3`: 60.8% (active). On to `COc1ccccc1Nc1nc(N)nc(CN(C)C2CCCCC2)n1`, for which the inhibition was 0.98%.

Consider `CCCCCCC(=O)Nc1nc(C)c(-c2csc(Nc3cc(Cl)ccc3OC)n2)s1`, for which the inhibition is 56.5% (active). With `C/C(=N/NC(=O)CCc1ccccc1)c1ccco1`, the inhibition is 11.8%. With `COC(=O)c1ccc(NC(=S)Nc2cccc(C)n2)cc1`, the inhibition is 1.93%.

As for `CC(=O)/C(=N\Nc1ccc(Cl)cc1Cl)Sc1cccc2cccnc12`, the inhibition was 96.8% (active).

In the case of `COc1cccc(NC(=O)COC(=O)CCOc2ccccc2OC)c1`, the inhibition is -0.7%. On to `Cc1cc(C(=O)NNC(=O)c2cccc(S(=O)(=O)N3CCOCC3)c2)c2ccccc2n1`, for which the inhibition was -9.98%.

Consider `COc1ccc(CNC(=O)COC(=O)/C=C/c2ccc(S(=O)(=O)N3CCOCC3)cc2)cc1`, for which the inhibition was 2.59%.

Take `COc1cccc(-n2nc(C(=O)N3CCN(Cc4ccccc4)CC3)c3ccccc3c2=O)c1`: the inhibition was -6.17%. On to `CCn1ccnc1CN1CCCC(C(=O)c2ccc3c4c(cccc24)CC3)C1` (stereo unspecified), for which the inhibition was 40%.

Regarding `O=C(CCCN1C(=O)c2cccc3cccc(c23)C1=O)N1CCN(Cc2ccc3c(c2)OCO3)CC1`, the inhibition was 53.9% (active). For the molecule `COC(=O)C1CCN(C(=O)c2cc(=O)[nH]c3ccccc23)CC1`, the inhibition is -2.57%.

`CC(C)(O)C(=O)NN(C(=O)c1ccccc1)c1cccc(Br)c1`: the inhibition was 3.6%.

For the molecule `Cc1ccc(C(=O)Nc2sc(Cc3ccc4c(c3)OCO4)c(C)c2C(N)=O)cc1`, the inhibition is -6.82%. `COc1cccc(C(=O)Nc2nc3ccc(S(C)(=O)=O)cc3s2)c1`: the inhibition is 16%. For `COc1ccccc1OCCC(=O)OCC(=O)NC(=O)NC(C)(C)C`, the inhibition was -5.7%.

For `Cc1ccc(NC(=O)CN2CCC3(O)CCCCC3C2c2ccc3c(c2)OCO3)c(C)c1` (stereo unspecified), the inhibition was 89.1% (active). The same measure for `CCOc1ccc(OCc2cccc(C(=O)N(CC)CC)c2)cc1`: 0.53%; for `CC12CCC(C(=O)N(c3cccc(Cl)c3)C1=O)C2(C)C` (stereo unspecified): -2.92%; for `O=C(Nc1ccc(-c2ccc3nncn3n2)cc1)C1CCCCC1`: -4.63%. The same measure for `O=C(Cn1c(COc2ccccc2)nc2ccccc21)Nc1cc(Cl)c(Cl)cc1Cl`: 94.1% (active); for `Cn1cnnc1Sc1ccc(CN2CCN(C3CCCC3)C(CCO)C2)o1` (stereo unspecified): -0.44%; for `Cc1cccc(N2CCN(C(c3ccc(N(C)C)cc3)c3nnnn3C(C)(C)C)CC2)c1C` (stereo unspecified): 11.3%.
